Bioassay records: PubChem, Buhrlage Lab, Dana-Farber Cancer Institute and Novartis Institutes for BioMedical Research (Cambridge, Mass)
Only some compounds are listed: those with a hit (about 14% of all), similar ones and a draw of the others.
USP10 inh: blocks human USP10 ubiquitin-rhodamine cleavage | Q14694 | purified USP10, Ub-rhodamine fluorescence, 60 min | inhibition, % at 20 µM | actives 1.1% (n = 47,000) | AID 1645856
USP17 inh: blocks human USP17 ubiquitin-rhodamine cleavage; AID 1645855; actives 6.5% (n = 47,000); inhibition, % at 50 µM; purified USP17, Ub-rhodamine cleavage fluorescence, 3 h; A8MUK1
USP30 inh: human USP30 deubiquitinase inhibition; Q70CQ3; purified USP30, Ub-rhodamine cleavage fluorescence; inhibition, % at 25 µM; actives 5.3% (n = 47,000)
USP28 inh: human USP28 deubiquitinase inhibition | purified USP28, Ub-rhodamine cleavage fluorescence, 30 min | Q96RU2 | inhibition, % at 25 µM | actives 3% (n = 47,000) | AID 1645857
USP8 inh: blocks human USP8 ubiquitin-rhodamine cleavage; AID 1645853; inhibition, % at 20 µM; P40818; purified USP8, Ub-rhodamine cleavage fluorescence, 30 min; actives 4.2% (n = 47,000)
Of the large screens only hits and unclear results are named; the others gave an inactive call. Cut-off read from the data, not from the text of the source: active = inhibition above about 30%; inactive = the rest.

COc1cccc(/C=C/C(=O)Nc2ccc(N3CCOCC3)cc2)c1OC	USP17 inh 30, USP28 inh 60
Cc1nc(C2CCNC2)cc(N2CC3(CCCCC3)OC2=O)n1 (centres undefined)	none
N#Cc1cc2c(nc1SCC(=O)NC1CCCCC1)CCC2	none
CCOc1ccc(NC(=O)C2C3C=CC4(O3)C2C(=O)N(C2CCCCC2)C4C(=O)NC2CCCCC2)cc1 (centres undefined)	none
O=S(=O)(c1ccccc1Cl)N1CCN(c2ccc3nnc(-c4ccco4)n3n2)CC1	USP10 inh 39.2, USP17 inh 72.0, USP30 inh 38.5, USP28 inh 33.8, USP8 inh 49.7
CCc1ccccc1NC(=O)COc1ccc(Nc2ccccc2)cc1	USP17 inh 46.0, USP30 inh 38.5, USP8 inh 35.4
O=C1COc2ccc(-c3cc4n(c3)CCc3cc5c(cc3-4)OCO5)cc2N1	USP8 inh 43
Cc1nc(-c2cccc(NC(=O)c3ccc(C)c(NC(=O)c4ccco4)c3)c2)cs1	USP17 inh 43
CC(C)(NC(=O)Cc1ccccc1)c1nc2c(c(C(N)=O)n1)OCO2	none
O=C(OCC(=O)N1CCC(Cc2ccccc2)CC1)c1cccc(S(=O)(=O)N2CCOCC2)c1	none
O=C(COc1ccccc1-c1nnc(-c2ccccc2)o1)NCCc1ccco1	USP17 inh 34.6, USP8 inh 86.1
O=C1OC(C(=O)N2CCN(S(=O)(=O)c3ccc(F)cc3)CC2)Cc2ccccc21 (centres undefined)	none
CC(C)(C)c1ccc(C(=O)Nc2ccc([C@@H](O)[C@H]3COCC(=O)N3)cc2)cc1	USP28 inh 47
Cc1oc(C2CCN(C(=O)Nc3ccc(Cl)cc3)CC2)nc1C(=O)N1CCOCC1	none
COc1ccc(CSc2nnc(-c3ccccn3)n2-c2ccc(OC)cc2)cc1	USP30 inh 38
O=C(Nc1ccc(F)cc1)c1cn(-c2cc(N3CCOCC3)ncn2)cn1	none
CCc1ccccc1NC(=O)Cn1c(=O)n(CC(=O)NCc2ccccc2Cl)c(=O)c2sccc21	USP8 inh 38
COc1ccc2c(c1)C=C(C(=O)Nc1ccc(-n3cnnn3)cc1)C=CO2	USP17 inh 39, USP30 inh 33
CC1O[C@@H](c2ccc3c(c2O)C(=O)C2=C(C3=O)[C@@]3(O)C(=O)C(O)[C@](C)(O)C[C@@]3(O)C=C2)CC[C@@H]1OC(=O)/C=C/C=C/C=C/[C@@H]1O[C@@](C)(C(=O)O)O[C@H]1C (some centres undefined)	USP17 inh 48, USP28 inh 48
CCN(c1cccc(C)c1)S(=O)(=O)c1c[nH]c2ccc([N+](=O)[O-])cc12	none
CCc1ccc(NC(=O)CN=C2NS(=O)(=O)C(c3ccc(CC)cc3)=C2C)cc1	USP17 inh 58
CC12CCN(Cc3ccc(Cl)cc3)CCN1C(=O)N(c1cccnc1)C2=O (centres undefined)	none
CCCc1nc2sc3c(NCCN4CCOCC4)ncnc3c2c2c1CCC2	USP28 inh 80.5
Cc1[nH]c2ccccc2c1CC(=O)N1CCc2[nH]c3ccc(F)cc3c2C1	none
COc1ccnc2c1c(=O)n(CC(=O)NCc1ccccc1Cl)c(=O)n2C	USP30 inh 42
CN(CC(=O)Nc1ccc(Cl)cc1)c1cnn(-c2nc3ccccc3[nH]2)c(=O)c1Cl	USP8 inh 30
CC(C)c1nc2sc3c(NCCCN4CCOCC4)ncnc3c2c2c1CCC2	USP28 inh 47.9
O=[N+]([O-])c1cccc(-c2nnc(Cc3cc(F)cc(F)c3)o2)c1	none
CC(C(=O)Nc1ccc2c(c1)OCO2)N1CCN(C)CC1 (centres undefined)	none
Cc1cnc(C(=O)N2CCC[C@@H]3NC(=O)c4ccccc4OCC/C=C/C[C@@H]32)cn1	USP28 inh 45.0
Cc1ccc(-c2cc(C(=O)NCC(c3ccccc3Cl)N3CCOCC3)no2)cc1 (centres undefined)	none
Cc1nnc(-c2ccc3ccn(CC(=O)N4CCN(c5ccccn5)CC4)c3c2)o1	none
O=C(COc1ccc(F)cc1)Nc1onc2c1CCCC2	none
CC(C)c1cc(Nc2ccc(O)cc2)n2nc(-c3cccnc3)nc2n1	none
CC(C)c1nc2sc3c(SCC(=O)N4CCOCC4)ncnc3c2c2c1CCC2	USP28 inh 34.7
CCCCCSc1ncnc2c1sc1nc(C(C)C)c3c(c12)CCC3	none
CN1CCCc2cc(C(=O)N3CCN(c4ccccc4)CC3)sc21	none
COc1ccccc1N(C(=O)Nc1ccccc1)C1=NCCC1	USP28 inh 45.9
Cc1cc(Br)ccc1NC(=O)CSc1nc2c(cc1C#N)C(=O)CCC2	none (no result: USP17 inh)
COc1cccc(C(=O)N2CCCCC2CCN2CCCC2)c1 (centres undefined)	none
Cc1ccc(C)c(CN2C(=O)COc3ccc(C(=O)c4ccccc4C(=O)O)cc32)c1	USP30 inh 36
Cc1ccc(CS(=O)(=O)c2cn(CC(=O)NCCc3ccccc3)c3ccccc23)cc1	none
COc1ccccc1CNC(=O)CS(=O)(=O)Cc1nc(-c2ccccc2F)oc1C	USP17 inh 57.9
CC1CCCN(C(=O)c2cn(-c3cc(N4CCOCC4)ncn3)cn2)C1 (centres undefined)	none
CC(c1ccccc1)N1CC(O)=C(c2nc3ccccc3s2)C1=N (centres undefined)	USP10 inh 45, USP8 inh 90
Cc1nc(-c2ccccn2)sc1C(=O)Nc1ccc(F)cc1	none (no result: USP30 inh, USP28 inh)
CCCCNC(=O)c1cccc(Nc2cc(C)nc3nc(-c4cccnc4)nn23)c1	USP17 inh 32, USP30 inh 38
COc1ccc(-n2c(SCC(=O)Nc3cc(Cl)ccc3C(=O)O)nc3ccccc3c2=O)cc1Cl	USP10 inh 58.6, USP17 inh 92.6, USP8 inh 38.9 (no result: USP30 inh, USP28 inh)
N#Cc1ccc(NC(=O)CCC(=O)NCCc2ccccc2)cc1	none (no result: USP30 inh, USP28 inh)
Cc1ccccc1CNC(=O)c1cn2c(n1)CCCC2	none
COc1cccc(CNC(=O)[C@H](C)N2C(=O)N3CCc4c([nH]c5ccc(OC)cc45)[C@@]3(C)C2=O)c1	none
c1cnc(-c2n[nH]c(C3CCN(C4CCNC4)CC3)n2)cn1 (centres undefined)	USP17 inh 54, USP28 inh 51
O=C(NC1CC(=O)c2cc3c(cc21)OCO3)c1ccc(F)cc1 (centres undefined)	none
c1cc(-c2nn[nH]n2)cs1	none
Cc1cc(C)cc(N(CC(=O)NCc2ccc3c(c2)OCO3)C(=O)c2ccc3c(c2)OCCO3)c1	USP30 inh 35.7
Cc1cccc(NC(=O)Cn2c(-n3nc(C)cc3C)nc3c(c2=O)CCC3)c1	USP17 inh 37
CC1CCc2c(sc(N)c2C(=O)NC2CCCC2)C1 (centres undefined)	USP8 inh 37
COc1cc(-c2nc3c(c(=O)c4ccccc4n3C)c(=O)n2Cc2ccco2)cc(OC)c1OC	none
Cn1ccc(-c2cc(C(=O)NCc3ccncc3)c3ccccn23)n1	none
CCOC(=O)N1CCN(c2cc(C(C)C)nc3nc(-c4cccnc4)nn23)CC1	USP30 inh 33
O=C(NCc1cccc(F)c1)NC1CCN(c2ccccc2)C1=O (centres undefined)	USP17 inh 44
O=C(c1ccc2occc2c1)N1CCC(S(=O)(=O)c2ccc(-c3ccco3)cc2)CC1	USP10 inh 33, USP17 inh 53, USP8 inh 78
